Assay results from PMC7862700, “An all-to-all approach to the identification of sequence-specific readers for epigenetic DNA modifications on cytosine”.

What was measured:
Experiment in all cases: DAPPL (digital affinity profiling via proximity ligation, sequencing); 10 mM Tris-HCl pH 7.5, 50 mM NaCl, 1 mM DTT, 4% glycerol, room temperature, 30 min; GST-TFs on glutathione beads, 16-mer random dsDNA library, 0.1% formaldehyde crosslink after washing; high values mean tight binding
Settings in all cases: protein: recombinant; tags: N-terminal GST; dsDNA, one strand shown
[1] = target: T1, FLI1 (Homo sapiens, UniProt Q01543 1-452)
T1 sequence: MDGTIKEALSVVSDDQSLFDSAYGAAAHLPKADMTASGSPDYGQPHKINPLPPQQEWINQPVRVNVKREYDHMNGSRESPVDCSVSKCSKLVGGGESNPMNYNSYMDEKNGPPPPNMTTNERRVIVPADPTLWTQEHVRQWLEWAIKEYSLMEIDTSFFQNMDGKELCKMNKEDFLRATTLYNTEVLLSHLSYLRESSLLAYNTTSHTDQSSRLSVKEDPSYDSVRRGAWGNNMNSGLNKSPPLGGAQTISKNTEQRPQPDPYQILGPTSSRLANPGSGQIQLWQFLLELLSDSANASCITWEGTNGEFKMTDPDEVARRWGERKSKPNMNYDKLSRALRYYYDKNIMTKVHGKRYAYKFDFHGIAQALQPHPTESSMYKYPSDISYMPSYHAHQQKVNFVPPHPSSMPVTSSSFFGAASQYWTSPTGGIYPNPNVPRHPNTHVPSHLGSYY
Method in brief: (§1)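 GST fusions of human transcription factors were expressed in yeast and captured with glutathione beads. Once given DNA barcodes and pooled alongside a tag-only sample, they were incubated for 30 min at room temperature with 200 nmole of a random double-stranded 16-mer DNA library in Tris/NaCl/DTT/glycerol buffer, then washed, crosslinked (0.1% formaldehyde), proximity-ligated, PCR-amplified and sequenced on an Illumina NextSeq500. The binding signal of each hexamer is its read frequency for a factor divided by its frequency for the tag-only sample.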

[2] = target: T2, ELK1 (Homo sapiens, UniProt P19419 1-428)
T2 sequence: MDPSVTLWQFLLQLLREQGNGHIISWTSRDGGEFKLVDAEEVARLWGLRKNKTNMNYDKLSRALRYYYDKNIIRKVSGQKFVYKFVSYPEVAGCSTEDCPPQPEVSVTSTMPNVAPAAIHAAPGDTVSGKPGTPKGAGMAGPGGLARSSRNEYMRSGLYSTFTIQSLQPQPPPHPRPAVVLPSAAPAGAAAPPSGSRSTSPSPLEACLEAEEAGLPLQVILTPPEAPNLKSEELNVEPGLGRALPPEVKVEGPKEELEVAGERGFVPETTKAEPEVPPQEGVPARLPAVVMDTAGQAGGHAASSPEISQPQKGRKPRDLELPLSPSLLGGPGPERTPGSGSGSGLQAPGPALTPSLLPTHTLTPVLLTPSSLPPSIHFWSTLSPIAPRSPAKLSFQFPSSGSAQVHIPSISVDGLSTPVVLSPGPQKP
Method in brief: as §1

[3] = target: T3, GABPA (Homo sapiens, UniProt Q06546 1-454)
T3 sequence: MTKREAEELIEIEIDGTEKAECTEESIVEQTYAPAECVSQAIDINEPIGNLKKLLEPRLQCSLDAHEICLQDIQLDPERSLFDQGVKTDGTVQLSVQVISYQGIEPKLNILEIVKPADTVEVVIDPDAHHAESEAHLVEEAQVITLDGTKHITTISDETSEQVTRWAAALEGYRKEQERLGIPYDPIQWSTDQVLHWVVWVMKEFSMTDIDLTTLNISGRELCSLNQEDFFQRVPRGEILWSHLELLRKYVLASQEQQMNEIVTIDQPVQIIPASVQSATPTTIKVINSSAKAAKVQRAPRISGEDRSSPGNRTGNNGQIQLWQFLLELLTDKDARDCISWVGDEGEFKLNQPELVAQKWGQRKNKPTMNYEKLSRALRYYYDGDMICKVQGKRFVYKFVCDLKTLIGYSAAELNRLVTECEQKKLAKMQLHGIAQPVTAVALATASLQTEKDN
Method in brief: as §1

[4] = target: T4, ERG (Homo sapiens, UniProt P11308 1-479)
T4 sequence: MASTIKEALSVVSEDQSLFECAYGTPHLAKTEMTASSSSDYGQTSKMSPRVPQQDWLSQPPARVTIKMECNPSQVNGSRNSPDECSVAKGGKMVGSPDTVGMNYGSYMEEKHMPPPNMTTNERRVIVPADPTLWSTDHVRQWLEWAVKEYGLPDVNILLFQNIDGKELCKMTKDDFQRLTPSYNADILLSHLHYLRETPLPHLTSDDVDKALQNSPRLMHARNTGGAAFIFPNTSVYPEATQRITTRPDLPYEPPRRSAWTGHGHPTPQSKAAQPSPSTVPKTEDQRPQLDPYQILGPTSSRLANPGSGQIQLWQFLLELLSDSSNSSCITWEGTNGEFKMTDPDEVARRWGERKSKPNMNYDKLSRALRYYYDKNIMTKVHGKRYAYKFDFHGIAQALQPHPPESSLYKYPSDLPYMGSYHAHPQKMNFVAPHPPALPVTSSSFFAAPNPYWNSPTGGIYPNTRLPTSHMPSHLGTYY
Method in brief: as §1

[5] = target: ELF1 (Homo sapiens, UniProt P32519 1-619)
Method in brief: as §1

[6] = target: T5, EHF (Homo sapiens, UniProt Q9NZC4 1-300)
T5 sequence: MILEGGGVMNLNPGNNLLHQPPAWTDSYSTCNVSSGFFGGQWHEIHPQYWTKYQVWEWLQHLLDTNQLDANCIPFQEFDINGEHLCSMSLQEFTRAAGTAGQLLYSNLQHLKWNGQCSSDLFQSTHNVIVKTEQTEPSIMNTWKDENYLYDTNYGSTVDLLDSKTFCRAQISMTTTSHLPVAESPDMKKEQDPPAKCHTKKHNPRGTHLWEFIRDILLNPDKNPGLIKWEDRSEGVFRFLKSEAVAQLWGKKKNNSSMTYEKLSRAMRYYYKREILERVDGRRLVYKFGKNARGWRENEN
Method in brief: as §1

[7] = target: SPI1 (Homo sapiens, UniProt P17947 1-270)
Method in brief: as §1

[8] = target: SPIB (Homo sapiens, UniProt Q01892 1-262)
Method in brief: as §1

[9] = target: T6, ELK3 (Homo sapiens, UniProt P41970 1-407)
T6 sequence: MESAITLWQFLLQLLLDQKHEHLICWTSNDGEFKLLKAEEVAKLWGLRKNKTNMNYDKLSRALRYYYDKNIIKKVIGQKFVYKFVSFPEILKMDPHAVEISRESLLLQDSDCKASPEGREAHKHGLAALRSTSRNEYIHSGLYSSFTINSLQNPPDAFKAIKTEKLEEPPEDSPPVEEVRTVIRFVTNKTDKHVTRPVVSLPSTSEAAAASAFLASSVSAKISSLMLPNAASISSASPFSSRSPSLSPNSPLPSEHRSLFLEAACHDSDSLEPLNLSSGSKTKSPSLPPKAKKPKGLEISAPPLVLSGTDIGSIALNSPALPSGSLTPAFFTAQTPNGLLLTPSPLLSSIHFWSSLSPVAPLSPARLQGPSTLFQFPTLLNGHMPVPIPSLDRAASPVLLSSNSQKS
Method in brief: as §1

[10] = target: T7, FEV (Homo sapiens, UniProt Q99581 1-238)
T7 sequence: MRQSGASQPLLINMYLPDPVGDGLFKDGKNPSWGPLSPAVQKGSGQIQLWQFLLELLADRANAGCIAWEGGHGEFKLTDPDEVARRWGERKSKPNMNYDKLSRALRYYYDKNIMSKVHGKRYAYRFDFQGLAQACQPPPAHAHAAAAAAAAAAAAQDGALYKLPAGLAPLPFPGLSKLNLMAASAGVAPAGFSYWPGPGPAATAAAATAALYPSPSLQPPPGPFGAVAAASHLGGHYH
Method in brief: as §1

[11] = target: ETV5 (Homo sapiens, UniProt P41161 1-510)
Method in brief: as §1

[12] = target: ELF4 (Homo sapiens, UniProt Q99607 1-663)
Method in brief: as §1

[13] = target: ETV1 (Homo sapiens, UniProt P50549 1-477)
Method in brief: as §1

[14] = target: T8, ERF (Homo sapiens, UniProt P50548 1-548)
T8 sequence: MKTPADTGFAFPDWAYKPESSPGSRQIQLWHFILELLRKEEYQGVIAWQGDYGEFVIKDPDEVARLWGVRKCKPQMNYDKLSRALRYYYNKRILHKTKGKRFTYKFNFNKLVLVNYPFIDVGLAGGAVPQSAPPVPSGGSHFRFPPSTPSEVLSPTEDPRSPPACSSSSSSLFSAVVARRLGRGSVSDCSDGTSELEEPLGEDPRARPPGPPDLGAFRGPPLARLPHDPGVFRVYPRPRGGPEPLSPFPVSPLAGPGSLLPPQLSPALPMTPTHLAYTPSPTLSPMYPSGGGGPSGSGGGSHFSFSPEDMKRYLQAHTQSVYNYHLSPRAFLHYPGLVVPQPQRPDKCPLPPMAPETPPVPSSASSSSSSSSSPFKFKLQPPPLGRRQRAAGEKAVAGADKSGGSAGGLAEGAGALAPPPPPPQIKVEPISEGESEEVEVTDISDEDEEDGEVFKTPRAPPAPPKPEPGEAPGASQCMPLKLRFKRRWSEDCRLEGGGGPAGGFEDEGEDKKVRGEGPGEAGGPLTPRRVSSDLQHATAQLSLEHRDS
Method in brief: as §1

[15] = target: T9, ETV3L (Homo sapiens, UniProt Q6ZN32 1-361)
T9 sequence: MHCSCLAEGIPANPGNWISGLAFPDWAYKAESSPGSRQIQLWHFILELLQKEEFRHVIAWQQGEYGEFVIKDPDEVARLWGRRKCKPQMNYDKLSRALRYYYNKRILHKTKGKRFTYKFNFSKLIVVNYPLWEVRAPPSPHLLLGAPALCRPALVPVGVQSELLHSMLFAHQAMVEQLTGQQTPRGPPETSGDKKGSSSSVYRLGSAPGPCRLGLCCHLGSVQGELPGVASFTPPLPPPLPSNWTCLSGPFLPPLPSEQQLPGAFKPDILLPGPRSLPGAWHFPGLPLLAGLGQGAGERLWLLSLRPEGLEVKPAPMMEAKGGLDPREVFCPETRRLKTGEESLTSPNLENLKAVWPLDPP
Method in brief: as §1

[16] = target: T10, ETS2 (Homo sapiens, UniProt P15036 1-469)
T10 sequence: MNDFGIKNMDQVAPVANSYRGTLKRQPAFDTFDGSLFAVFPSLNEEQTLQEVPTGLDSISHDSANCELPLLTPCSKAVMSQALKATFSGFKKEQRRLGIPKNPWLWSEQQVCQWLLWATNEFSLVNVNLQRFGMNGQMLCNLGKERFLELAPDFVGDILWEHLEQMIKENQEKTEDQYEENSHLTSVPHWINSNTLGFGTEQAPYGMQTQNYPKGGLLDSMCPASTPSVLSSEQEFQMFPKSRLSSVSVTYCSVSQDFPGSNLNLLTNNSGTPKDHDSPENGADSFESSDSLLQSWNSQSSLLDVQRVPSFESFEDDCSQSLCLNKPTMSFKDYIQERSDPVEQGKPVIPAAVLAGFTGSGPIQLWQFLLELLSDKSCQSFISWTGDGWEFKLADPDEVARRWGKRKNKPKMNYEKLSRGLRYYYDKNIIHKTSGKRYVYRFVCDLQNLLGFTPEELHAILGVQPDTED
Method in brief: as §1

[17] = target: T11, ELF5 (Homo sapiens, UniProt Q9UKW6-2 1-255)
T11 sequence: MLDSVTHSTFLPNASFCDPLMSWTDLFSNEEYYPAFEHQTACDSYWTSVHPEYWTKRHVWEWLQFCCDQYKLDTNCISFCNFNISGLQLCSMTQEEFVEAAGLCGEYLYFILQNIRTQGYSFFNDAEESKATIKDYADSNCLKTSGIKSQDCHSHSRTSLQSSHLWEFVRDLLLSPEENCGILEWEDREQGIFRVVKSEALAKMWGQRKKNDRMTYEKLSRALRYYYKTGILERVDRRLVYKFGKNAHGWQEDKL
Method in brief: as §1

[18] = target: T12, ETV3 (Homo sapiens, UniProt P41162-2 1-143)
T12 sequence: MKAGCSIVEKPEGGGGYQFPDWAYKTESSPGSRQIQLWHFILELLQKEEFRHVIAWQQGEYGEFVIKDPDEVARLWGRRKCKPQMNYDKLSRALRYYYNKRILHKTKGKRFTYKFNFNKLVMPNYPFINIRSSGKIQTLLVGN
Method in brief: as §1

Chain of ELF1 (P32519 whole entry): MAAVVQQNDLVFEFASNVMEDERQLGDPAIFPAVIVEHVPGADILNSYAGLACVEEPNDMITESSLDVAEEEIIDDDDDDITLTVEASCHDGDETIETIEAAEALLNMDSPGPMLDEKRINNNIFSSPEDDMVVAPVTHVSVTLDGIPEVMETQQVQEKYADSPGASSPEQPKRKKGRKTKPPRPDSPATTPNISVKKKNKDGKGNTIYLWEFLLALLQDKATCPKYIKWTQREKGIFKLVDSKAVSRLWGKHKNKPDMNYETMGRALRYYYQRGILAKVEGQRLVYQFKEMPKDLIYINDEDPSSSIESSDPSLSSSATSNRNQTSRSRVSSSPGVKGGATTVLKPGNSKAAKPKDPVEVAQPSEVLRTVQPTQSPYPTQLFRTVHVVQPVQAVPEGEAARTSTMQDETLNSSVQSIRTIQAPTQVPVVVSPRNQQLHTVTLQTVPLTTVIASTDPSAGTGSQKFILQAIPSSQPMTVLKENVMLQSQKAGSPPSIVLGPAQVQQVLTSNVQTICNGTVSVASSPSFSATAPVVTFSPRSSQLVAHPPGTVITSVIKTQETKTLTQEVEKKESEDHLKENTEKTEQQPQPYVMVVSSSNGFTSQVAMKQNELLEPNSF
Chain of ETV1 (P50549 whole entry): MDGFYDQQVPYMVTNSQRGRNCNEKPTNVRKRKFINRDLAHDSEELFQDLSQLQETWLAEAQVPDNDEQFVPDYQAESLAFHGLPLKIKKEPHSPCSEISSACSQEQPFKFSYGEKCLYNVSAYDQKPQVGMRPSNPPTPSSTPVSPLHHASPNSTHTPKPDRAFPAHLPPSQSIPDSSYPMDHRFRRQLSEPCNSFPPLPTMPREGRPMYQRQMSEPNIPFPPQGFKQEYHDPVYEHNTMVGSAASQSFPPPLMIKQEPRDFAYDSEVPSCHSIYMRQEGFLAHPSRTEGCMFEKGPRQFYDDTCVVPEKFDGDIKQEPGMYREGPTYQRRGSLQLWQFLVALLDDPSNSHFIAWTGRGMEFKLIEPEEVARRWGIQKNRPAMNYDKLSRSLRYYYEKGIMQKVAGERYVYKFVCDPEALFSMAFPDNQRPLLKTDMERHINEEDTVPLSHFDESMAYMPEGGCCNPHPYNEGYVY
Chain of ETV5 (P41161 whole entry): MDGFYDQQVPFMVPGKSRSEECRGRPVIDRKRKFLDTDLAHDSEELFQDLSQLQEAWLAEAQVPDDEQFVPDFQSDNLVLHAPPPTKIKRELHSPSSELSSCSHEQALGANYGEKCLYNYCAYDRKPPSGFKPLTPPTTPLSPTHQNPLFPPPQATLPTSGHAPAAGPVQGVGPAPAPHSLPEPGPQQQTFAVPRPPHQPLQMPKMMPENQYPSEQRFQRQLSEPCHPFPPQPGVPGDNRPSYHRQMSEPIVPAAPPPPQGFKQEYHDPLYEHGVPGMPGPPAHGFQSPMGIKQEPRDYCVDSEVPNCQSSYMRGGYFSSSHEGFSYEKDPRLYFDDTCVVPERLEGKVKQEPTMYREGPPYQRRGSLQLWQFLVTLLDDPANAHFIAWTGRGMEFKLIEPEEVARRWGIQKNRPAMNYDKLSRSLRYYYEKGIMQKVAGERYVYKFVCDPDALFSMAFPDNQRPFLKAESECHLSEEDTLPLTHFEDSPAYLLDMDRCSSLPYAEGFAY
Chain of SPIB (Q01892 whole entry): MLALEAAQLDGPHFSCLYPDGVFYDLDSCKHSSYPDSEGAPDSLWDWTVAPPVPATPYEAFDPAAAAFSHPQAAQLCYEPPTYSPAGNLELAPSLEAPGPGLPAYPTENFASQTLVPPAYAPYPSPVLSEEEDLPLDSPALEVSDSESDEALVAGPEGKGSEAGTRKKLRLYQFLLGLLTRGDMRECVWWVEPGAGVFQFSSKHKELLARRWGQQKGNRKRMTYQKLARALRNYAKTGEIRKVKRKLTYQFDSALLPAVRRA
Chain of ELF4 (Q99607 whole entry): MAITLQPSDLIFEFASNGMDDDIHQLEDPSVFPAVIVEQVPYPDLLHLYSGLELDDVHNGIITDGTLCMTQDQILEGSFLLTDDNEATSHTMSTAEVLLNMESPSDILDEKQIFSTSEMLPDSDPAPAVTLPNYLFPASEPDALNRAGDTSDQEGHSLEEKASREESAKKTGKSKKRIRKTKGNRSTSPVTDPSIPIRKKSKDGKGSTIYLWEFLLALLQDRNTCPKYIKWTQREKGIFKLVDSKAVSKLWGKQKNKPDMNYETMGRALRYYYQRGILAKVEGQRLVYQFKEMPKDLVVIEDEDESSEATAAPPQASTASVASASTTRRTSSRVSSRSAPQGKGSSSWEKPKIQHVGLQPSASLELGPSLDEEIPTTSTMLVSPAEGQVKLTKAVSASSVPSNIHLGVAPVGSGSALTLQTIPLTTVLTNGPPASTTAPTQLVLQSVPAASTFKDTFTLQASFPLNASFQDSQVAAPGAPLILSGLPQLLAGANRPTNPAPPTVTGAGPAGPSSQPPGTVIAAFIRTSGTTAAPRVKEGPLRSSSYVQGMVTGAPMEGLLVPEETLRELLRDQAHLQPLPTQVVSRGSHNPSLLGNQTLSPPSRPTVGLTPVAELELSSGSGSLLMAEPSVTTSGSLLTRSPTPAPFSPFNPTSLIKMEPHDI

In the case of GCAATT, the binding signal [1] was 1.17 fold enrichment (6-mer frequency, TF over GST control), the binding signal [2] was 1.15 fold enrichment (6-mer frequency, TF over GST control) and the binding signal [3] was 1.14 fold enrichment (6-mer frequency, TF over GST control). The binding signal [4] was 1.02 fold enrichment (6-mer frequency, TF over GST control), the binding signal [5] was 1.06 fold enrichment (6-mer frequency, TF over GST control) and the binding signal [6] was 1.09 fold enrichment (6-mer frequency, TF over GST control). The binding signal [7] was 1.23 fold enrichment (6-mer frequency, TF over GST control), the binding signal [8] was 1.21 fold enrichment (6-mer frequency, TF over GST control) and the binding signal [9] was 1.05 fold enrichment (6-mer frequency, TF over GST control). For the same sequence, the binding signal [10] was 1.14 fold enrichment (6-mer frequency, TF over GST control), the binding signal [11] was 1.12 fold enrichment (6-mer frequency, TF over GST control) and the binding signal [12] was 1.12 fold enrichment (6-mer frequency, TF over GST control). For the same sequence, the binding signal [13] was 1.06 fold enrichment (6-mer frequency, TF over GST control), the binding signal [14] was 1.2 fold enrichment (6-mer frequency, TF over GST control) and the binding signal [15] was 1.08 fold enrichment (6-mer frequency, TF over GST control). For the same sequence, the binding signal [16] was 1.09 fold enrichment (6-mer frequency, TF over GST control), the binding signal [17] was 1.08 fold enrichment (6-mer frequency, TF over GST control) and the binding signal [18] was 1.18 fold enrichment (6-mer frequency, TF over GST control).
